This note sets out measurements from PubChem BioAssay (NCI).

About 83,000 compounds went through this panel and 20% of them were active in at least one assay; those are over-represented in the sample as a whole.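 Plates (96-well) were seeded with cells, treated with compound at one concentration, and incubated for 48 hours before percent growth was determined.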 Values without a mark were called inactive. Activity calls are given as the source filed them. How the source made its calls: active means growth percent below 10; inactive means the rest.

Test in all cases: NCI-60 one-dose screen, 48 h (100 = growth as untreated, 0 = no growth, -100 = all killed)
Holding throughout (conditions): 10 µM unless noted

In test [1] the test system is DU-145 prostate.
The test system of test [2] is K-562 leukemia.
In test [3] the test system is MALME-3M melanoma.
The test system of test [4] is MDA-MB-231 breast.
Test [5] relates to SF-268 CNS.
For test [6], the system named is SF-539 CNS.
The test system of test [7] is UACC-257 melanoma.
For test [8], the system named is M14 melanoma.
For test [9], the system named is HCT-15 colon.
Test [10] relates to HT29 colon.
The subject of test [11] is SNB-75 CNS.
Test [12] has as its system SNB-19 CNS.
Test [13] deals with PC-3 prostate.
Test [14] concerns SK-MEL-5 melanoma.
Test [15] deals with UACC-62 melanoma.
For test [16], the system named is LOX IMVI melanoma.
Test [17] relates to SK-MEL-28 melanoma.
Test [18] relates to RXF 393 renal.
Test [19] relates to SF-295 CNS.
Test [20] concerns U251 CNS.

Take `Cc1csc2ccc(Cl)cc12`: the growth is 110% in test [1]; 106% in [2]; 97.7% in test [3]; 97% in [4]; 108% in test [5]; 96.8% in test [6]. The growth is 102% in [7]; 101% in [8]; 95.6% in test [9]; 102% in [10]; 69.7% in test [11]; 99.2% in test [12]. The growth in test [13] is 96.8%; in test [14], 107%; in test [15] it was 96.2%; in test [16], 103%; in test [17], 104%.

`Cc1cccc(NC(=O)c2sc3nc4c(cc3c2N)C(=O)CCC4)c1`: the growth in test [1] was 9.01% (active); in test [2] it was 18.8%; in [4], 36.6%; in test [18] it was 22.7%; in test [5], 64.8%; in test [19] it was 20.6%. The growth in test [6] is -27.7% (active); in test [7], 76.3%; in [8], 21.8%; in test [9] it was 28.9%; in test [10] it was 11.7%; in test [11], 4.87% (active). The growth is 42.1% in test [12]; 27.1% in [13]; 22.8% in [14]; 22% in test [15]; 54.4% in [16]; 62.2% in test [17].

For the molecule `CCOC(=O)CC(C)=N`, the growth in [1] was 121%; in [2] it was 110%; in [3] it was 99.9%; in test [4], 103%; in test [5] it was 130%; in test [19], 111%. Further, the growth in test [6] was 97.6%; in [7], 102%; in test [8] it was 102%; in test [9] it was 105%; in test [10], 103%; in test [11], 84%. For the same molecule, the growth in test [12] is 99.7%; in [13] it was 104%; in test [14], 100%; in test [15], 102%; in test [16], 118%; in [17], 101%.

Consider `COC1C/C(=N\O)C2OC(c3ccccc3)OCC2O1` (stereo not given), for which the growth in [1] was 109%; in [2], 97.3%; in test [3], 100%; in test [4] it was 105%; in test [5], 109%; in test [6] it was 101%. Moreover, the growth in test [7] was 68.1%; in [8] it was 104%; in test [9] it was 97.8%; in test [10], 113%; in [11], 66.1%; in test [12], 94.3%. In addition, the growth in test [13] is 100%; in test [14], 102%; in [15], 96.5%; in test [16] it was 101%; in test [17] it was 101%.

Regarding `N#Cc1ccc(NC(=O)Nc2ccc(Cc3ccc(NC(=O)Nc4ccc(C#N)cc4)cc3)cc2)cc1`, the growth is 40.5% in test [1]; 11.5% in test [2]; 27.5% in [3]; 51.4% in [18]; 44.5% in test [5]; 12.1% in test [19]. The growth in [6] is 50.7%; in [7], 26.3%; in [8], 37.2%; in test [9], 25.9%; in test [10], 52.5%; in test [11], 83.3%. Also, the growth in test [20] is 34.4%; in test [13] it was 23.3%; in test [14], 10.5%; in test [15], 14.2%; in test [16] it was -67.6% (active); in test [17], 36.7%.

Regarding `CCN(CC)CCCNc1cccc2c(SCc3ccccc3)ccnc12`, the growth in test [1] was -22.8% (active); in test [2], -63% (active); in [3] it was -84.3% (active); in test [18], 88.4%; in [5], 23.9%; in [19], 61%. Further, the growth in [6] was 81.4%; in [7] it was 88.1%; in test [8], -47.4% (active); in test [9] it was 81.1%; in test [10], -33.1% (active); in test [11], 87.1%. Further, the growth was 48.6% in test [20]; 17.7% in test [13]; 85.4% in test [14]; 24% in [16]; 108% in test [17].

For `Cc1cc2c(cc1C)NC1=C(N2)OC(c2c3ccccc3cc3ccccc23)C1=O` (stereo not given), the growth in test [1] was 16.7%; in [2] it was 9.62% (active); in test [3], 13.9%; in test [18] it was 24.2%; in test [5], 39.3%; in test [19], -1.93% (active). Moreover, the growth in [6] was -21.9% (active); in test [7], 65.5%; in [9] it was 0.544% (active); in test [10] it was 12.5%; in test [11] it was 49.4%; in [13], 28.2%. Further, the growth is -40.6% (active) in test [14], 3.19% (active) in [15], -35.4% (active) in [16] and 31.5% in [17].

As to `C=CCSc1nnc(-c2ccc(C(C)(C)C)cc2)n1-c1cccc(C(F)(F)F)c1`, the growth in test [1] is 54.3%; in [2], 20.3%; in test [3] it was 66.1%; in test [18], 18.1%; in [19] it was 29.3%; in [6] it was 69.5%. Moreover, the growth in test [7] was 48.5%; in test [8], 45.3%; in [9] it was 17.7%; in [10] it was 26.3%; in test [11] it was 80.5%; in test [20], 32.6%. The growth is 16.6% in test [13]; 37.4% in test [14]; 42.4% in [15]; 47.1% in test [16]; 67.8% in [17].

Regarding `COc1cccc(NC(=O)c2sc3nc4c(cc3c2N)CN(Cc2ccccc2)CC4)c1`, the growth in test [1] is 66.1%; in test [2] it was 33.2%; in test [4], 62.5%; in test [18] it was 49.3%; in test [5], 42.9%; in test [19], 49.6%. Also, the growth in test [6] was 30.5%; in test [7] it was 61.2%; in [8], 68.2%; in [9], 42.2%; in test [10], 44.5%; in [11] it was -19.7% (active). Moreover, the growth was 71.1% in [13]; 62.6% in test [14]; 35.1% in test [15]; 67.4% in test [16]; 76.8% in [17].
